Measurements published in PubChem BioAssay AID1159580 (chemical genetic matrix, 2015).
In all, about 5,500 compounds went through this assay and about 2,000 (36%) were called active. Not shown: some 18% with an inconclusive outcome. Rule as the data show it: active = normalized growth mostly below about 0.91 (no sharp cut-off); inconclusive = no clear call, values can overlap the other calls; inactive = mostly above about 0.92. The list shows a part of the results.

Test: chemical genetic growth profiling, strain panel (AID 1159580);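 also: tested at 20 µM; growth read once vehicle control cultures reached saturation at 30 °C; 1 = growth at the plate median or of vehicle wells; lower values mean less growth of the strain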
Conditions: S. cerevisiae deletion strains, growth OD

Measured: normalized growth

O=C(O)CC(O)(CC(=O)O)C(=O)O
inactive: locus YAL021C, strain ccr4, stronger effect = lower value 1 | locus YAL026C, strain drs2, stronger effect = lower value 1.01 | locus YAL030W, strain snc1, stronger effect = lower value 1 | locus YBL061C, strain skt5, stronger effect = lower value 1.01 | locus YBR009C, strain hhf1, stronger effect = lower value 1 | locus YBR023C, strain chs3, stronger effect = lower value 1.01 | locus YBR171W, strain sec66, stronger effect = lower value 1.01 | locus YBR231C, strain swc5, stronger effect = lower value 1.01 | locus YBR279W, strain paf1, stronger effect = lower value 1 | locus YCL011C, strain gbp2, stronger effect = lower value 1.01 | locus YCL016C, strain dcc1, stronger effect = lower value 0.997 | locus YCL069W, strain vba3, stronger effect = lower value 1.01 | locus YCR088W, strain abp1, stronger effect = lower value 1.02 | locus YDL005C, strain med2, stronger effect = lower value 1.01 | locus YDL040C, strain nat1, stronger effect = lower value 1.01 | locus YDR001C, strain nth1, stronger effect = lower value 0.998 | locus YDR069C, strain doa4, stronger effect = lower value 1.03 | locus YDR137W, strain rgp1, stronger effect = lower value 1 | locus YDR159W, strain sac3, stronger effect = lower value 1 | locus YDR195W, strain ref2 1.05 | locus YDR297W, strain sur2, stronger effect = lower value 0.994 | locus YDR334W, strain swr1, stronger effect = lower value 1 | locus YDR335W, strain msn5, stronger effect = lower value 1.01 | locus YDR392W, strain spt3, stronger effect = lower value 0.966 | locus YEL003W, strain gim4, stronger effect = lower value 0.998 | locus YEL037C, strain rad23, stronger effect = lower value 1.01 | locus YEL061C, strain CIN8 (second series), stronger effect = lower value 1 | locus YER015W, strain faa2, stronger effect = lower value 1.02 | locus YER016W, strain bim1, stronger effect = lower value 1.01 | locus YER111C, strain swi4, stronger effect = lower value 1.01 | locus YER155C, strain BEM2 (second series), stronger effect = lower value 1.05 | locus YFR010W, strain ubp6, stronger effect = lower value 1.02 | locus YGL167C, strain pmr1, stronger effect = lower value 1.01 | locus YGL173C, strain kem1, stronger effect = lower value 0.999 | locus YGL227W, strain vid30, stronger effect = lower value 1.01 | locus YGL240W, strain doc1, stronger effect = lower value 1.02 | locus YGL253W, strain hxk2, stronger effect = lower value 0.997 | locus YHR013C, strain ard1, stronger effect = lower value 1 | locus YHR027C, strain rpn1, stronger effect = lower value 1.01 | locus YHR030C, strain SLT2, stronger effect = lower value 0.979 | locus YHR079C, strain IRE1, stronger effect = lower value 0.995 | locus YHR142W, strain chs7, stronger effect = lower value 0.993 | locus YJL092W, strain hpr5, stronger effect = lower value 1.01 | locus YJL095W, strain BCK1 (second series), stronger effect = lower value 1.02 | locus YJL095W, strain BCK1, stronger effect = lower value 1.02 | locus YJL115W, strain asf1, stronger effect = lower value 1.03 | locus YJL129C, strain trk1, stronger effect = lower value 1.03 | locus YJL154C, strain vps35, stronger effect = lower value 1.01 | locus YJL164C, strain tpk1, stronger effect = lower value 1 | locus YJL166W, strain qcr8, stronger effect = lower value 1.03 | locus YJL187C, strain SWE1, stronger effect = lower value 1.01 | locus YJR066W, strain TOR1, stronger effect = lower value 0.953 | locus YKL160W, strain elf1, stronger effect = lower value 1.01 | locus YKR026C, strain gcn3, stronger effect = lower value 1.01 | locus YKR091W, strain srl3, stronger effect = lower value 1.01 | locus YLL001W, strain dnm1, stronger effect = lower value 1.01 | locus YLL026W, stronger effect = lower value 0.999 | locus YLL041C, strain sdh2, stronger effect = lower value 1.01 | locus YLR027C, strain aat2, stronger effect = lower value 1 | locus YLR113W, strain HOG1, stronger effect = lower value 1.02 | locus YLR221C, strain rsa3, stronger effect = lower value 0.988 | locus YLR258W, strain gsy2, stronger effect = lower value 1.01 | locus YLR262C, strain YPT6 (second series), stronger effect = lower value 1.02 | locus YLR320W, strain mms22, stronger effect = lower value 0.998 | locus YLR342W, strain FKS1, stronger effect = lower value 1.02 | locus YLR357W, strain rsc2, stronger effect = lower value 1 | locus YLR370C, strain arc18, stronger effect = lower value 0.982 | locus YLR384C, strain iki3, stronger effect = lower value 1.01 | locus YML120C, strain ndi1, stronger effect = lower value 1.01 | locus YMR058W, strain fet3, stronger effect = lower value 1.01 | locus YMR125W, strain sto1, stronger effect = lower value 1.02 | locus YMR129W, stronger effect = lower value 1.01 | locus YMR205C, strain PFK2, stronger effect = lower value 1.01 | locus YMR231W, strain pep5, stronger effect = lower value 1.01 | locus YNL071W, strain lat1, stronger effect = lower value 1 | locus YNL183C, strain NPR1, stronger effect = lower value 0.98 | locus YNL209W, strain ssb2, stronger effect = lower value 0.998 | locus YNL248C, strain rpa49, stronger effect = lower value 1.01 | locus YNL322C, strain KRE1 (second series), stronger effect = lower value 1 | locus YNR049C, strain mso1, stronger effect = lower value 1 | locus YOR001W, strain rrp6, stronger effect = lower value 1.04 | locus YOR070C, strain gyp1, stronger effect = lower value 1.01 | locus YOR080W, strain dia2, stronger effect = lower value 1.02 | locus YOR083W, strain WHI5, stronger effect = lower value 1.02 | locus YOR106W, strain vam3, stronger effect = lower value 1.02 | locus YOR231W, strain MKK1, stronger effect = lower value 0.985 | locus YOR265W, strain rbl2, stronger effect = lower value 1.01 | locus YOR270C, strain vph1, stronger effect = lower value 0.988 | locus YOR290C, strain snf2, stronger effect = lower value 0.99 | locus YPL051W, strain arl3, stronger effect = lower value 1.01 | locus YPL078C, strain atp4, stronger effect = lower value 1.03 | locus YPL106C, strain sse1, stronger effect = lower value 1.01 | locus YPL240C, strain hsp82, stronger effect = lower value 1 | locus YPL256C, strain CLN2, stronger effect = lower value 0.968
